# The full data set covers some 7,900 targets. This sample favours those with a hit. About 0.6% of all pairs of compound and target were hits. Values without a mark were called inactive.
# Tests used:
# Assay in all cases: log2 fold change, soluble protein after heating vs DMSO (PISA); higher = thermal stabilisation; K562 cells, 10 uM, 30 min; active = over 0.2 and 3.5 SD of the protein, either way, in both replicates (recomputed)
# bafetinib = compound: Cc1ccc(NC(=O)c2ccc(CN3CC[C@H](N(C)C)C3)c(C(F)(F)F)c2)cc1Nc1nccc(-c2cncnc2)n1 [bafetinib]
# Procedure, shortened: (§1)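 Soluble protein was defined as the supernatant after 21,000xg for 90 min. It came from K562 cells at 2×10^6 cells/mL given 10 μM compound for 30 min, heated in aliquots for 3 min across 48°C-58°C, pooled, and extracted in PBS with 0.5% NP-40 at 4°C, and was quantified by TMTpro 16plex LC-MS/MS with equalised channel sums. Thermal stability against control samples, from duplicates, is reported as log2 fold change.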
# [1] = compound: Cc1cccc(CC(=O)N2CCc3c2ccc(-c2cn(C)c4ncnc(N)c24)c3F)n1
# Procedure, shortened: as §1
# nilotinib = compound: Cc1cn(-c2cc(NC(=O)c3ccc(C)c(Nc4nccc(-c5cccnc5)n4)c3)cc(C(F)(F)F)c2)cn1 [nilotinib]
# Procedure, shortened: as §1
# [2] = compound: Cc1nc(Nc2n[nH]c3c2CN(C(=O)N[C@H](CN(C)C)c2ccccc2)C3(C)C)c2sccc2n1
# Procedure, shortened: as §1
# dasatinib = compound: Cc1nc(Nc2ncc(C(=O)Nc3c(C)cccc3Cl)s2)cc(N2CCN(CCO)CC2)n1 [dasatinib]
# Procedure, shortened: as §1
# [3] = compound: Cc1ncc(-c2ccnc(Nc3ccc(S(C)(=O)=O)cc3)n2)n1C(C)C
# Procedure, shortened: as §1
# [4] = compound: Cn1cc(-c2ccc3c(c2)CCN3C(=O)Cc2cccc(C(F)(F)F)c2)c2c(N)ncnc21
# Procedure, shortened: as §1
# [5] = compound: Cn1cc(-c2ccc3nnc(C(F)(F)c4ccc5ncccc5c4)n3n2)cn1
# Procedure, shortened: as §1
# tipifarnib = compound: Cn1cncc1[C@@](N)(c1ccc(Cl)cc1)c1ccc2c(c1)c(-c1cccc(Cl)c1)cc(=O)n2C [tipifarnib]
# Procedure, shortened: as §1
# mubritinib = compound: FC(F)(F)c1ccc(/C=C/c2nc(COc3ccc(CCCCn4ccnn4)cc3)co2)cc1 [mubritinib]
# Procedure, shortened: as §1
# [6] = compound: NC(=O)Nc1cc(-c2cccc(F)c2)sc1C(=O)N[C@H]1CCCNC1
# Procedure, shortened: as §1
# [7] = compound: NC(=O)c1cnc(N[C@@H]2CCCC[C@@H]2N)nc1Nc1cccc(-n2nccn2)c1
# Procedure, shortened: as §1
# [8] = compound: NC1(c2ccc(-c3nc4ccn5c(=O)[nH]nc5c4cc3-c3ccccc3)cc2)CCC1
# Procedure, shortened: as §1
# [9] = compound: NCC(=O)Nc1ccc(-n2nc(C(F)(F)F)cc2-c2ccc3c(ccc4ccccc43)c2)cc1
# Procedure, shortened: as §1
# entinostat = compound: Nc1ccccc1NC(=O)c1ccc(CNC(=O)OCc2cccnc2)cc1 [entinostat]
# Procedure, shortened: as §1
# vorinostat = compound: O=C(CCCCCCC(=O)Nc1ccccc1)NO [vorinostat]
# Procedure, shortened: as §1
# citarinostat = compound: O=C(CCCCCCNC(=O)c1cnc(N(c2ccccc2)c2ccccc2Cl)nc1)NO [citarinostat]
# Procedure, shortened: as §1
# silmitasertib = compound: O=C(O)c1ccc2c(c1)nc(Nc1cccc(Cl)c1)c1ccncc12 [silmitasertib]
# Procedure, shortened: as §1
# [10] = compound: O=C1NC(=O)C(c2cnc3ccccn23)=C1c1cn2c3c(cc(F)cc13)CN(C(=O)N1CCCCC1)CC2
# Procedure, shortened: as §1
# [11] = compound: c1cc(OCCN2CCCCC2)cc(-c2n[nH]c3ccc(-c4nnc[nH]4)cc23)c1
# Procedure, shortened: as §1
# UniProt Q9H081, sequence (Q9H081 whole entry, looked up): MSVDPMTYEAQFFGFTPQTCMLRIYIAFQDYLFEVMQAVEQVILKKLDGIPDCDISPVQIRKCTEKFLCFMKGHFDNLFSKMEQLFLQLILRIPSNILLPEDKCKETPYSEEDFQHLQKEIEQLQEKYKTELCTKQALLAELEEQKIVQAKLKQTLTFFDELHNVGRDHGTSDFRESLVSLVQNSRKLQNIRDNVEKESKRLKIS
# UniProt Q14980, sequence (Q14980 whole entry, looked up): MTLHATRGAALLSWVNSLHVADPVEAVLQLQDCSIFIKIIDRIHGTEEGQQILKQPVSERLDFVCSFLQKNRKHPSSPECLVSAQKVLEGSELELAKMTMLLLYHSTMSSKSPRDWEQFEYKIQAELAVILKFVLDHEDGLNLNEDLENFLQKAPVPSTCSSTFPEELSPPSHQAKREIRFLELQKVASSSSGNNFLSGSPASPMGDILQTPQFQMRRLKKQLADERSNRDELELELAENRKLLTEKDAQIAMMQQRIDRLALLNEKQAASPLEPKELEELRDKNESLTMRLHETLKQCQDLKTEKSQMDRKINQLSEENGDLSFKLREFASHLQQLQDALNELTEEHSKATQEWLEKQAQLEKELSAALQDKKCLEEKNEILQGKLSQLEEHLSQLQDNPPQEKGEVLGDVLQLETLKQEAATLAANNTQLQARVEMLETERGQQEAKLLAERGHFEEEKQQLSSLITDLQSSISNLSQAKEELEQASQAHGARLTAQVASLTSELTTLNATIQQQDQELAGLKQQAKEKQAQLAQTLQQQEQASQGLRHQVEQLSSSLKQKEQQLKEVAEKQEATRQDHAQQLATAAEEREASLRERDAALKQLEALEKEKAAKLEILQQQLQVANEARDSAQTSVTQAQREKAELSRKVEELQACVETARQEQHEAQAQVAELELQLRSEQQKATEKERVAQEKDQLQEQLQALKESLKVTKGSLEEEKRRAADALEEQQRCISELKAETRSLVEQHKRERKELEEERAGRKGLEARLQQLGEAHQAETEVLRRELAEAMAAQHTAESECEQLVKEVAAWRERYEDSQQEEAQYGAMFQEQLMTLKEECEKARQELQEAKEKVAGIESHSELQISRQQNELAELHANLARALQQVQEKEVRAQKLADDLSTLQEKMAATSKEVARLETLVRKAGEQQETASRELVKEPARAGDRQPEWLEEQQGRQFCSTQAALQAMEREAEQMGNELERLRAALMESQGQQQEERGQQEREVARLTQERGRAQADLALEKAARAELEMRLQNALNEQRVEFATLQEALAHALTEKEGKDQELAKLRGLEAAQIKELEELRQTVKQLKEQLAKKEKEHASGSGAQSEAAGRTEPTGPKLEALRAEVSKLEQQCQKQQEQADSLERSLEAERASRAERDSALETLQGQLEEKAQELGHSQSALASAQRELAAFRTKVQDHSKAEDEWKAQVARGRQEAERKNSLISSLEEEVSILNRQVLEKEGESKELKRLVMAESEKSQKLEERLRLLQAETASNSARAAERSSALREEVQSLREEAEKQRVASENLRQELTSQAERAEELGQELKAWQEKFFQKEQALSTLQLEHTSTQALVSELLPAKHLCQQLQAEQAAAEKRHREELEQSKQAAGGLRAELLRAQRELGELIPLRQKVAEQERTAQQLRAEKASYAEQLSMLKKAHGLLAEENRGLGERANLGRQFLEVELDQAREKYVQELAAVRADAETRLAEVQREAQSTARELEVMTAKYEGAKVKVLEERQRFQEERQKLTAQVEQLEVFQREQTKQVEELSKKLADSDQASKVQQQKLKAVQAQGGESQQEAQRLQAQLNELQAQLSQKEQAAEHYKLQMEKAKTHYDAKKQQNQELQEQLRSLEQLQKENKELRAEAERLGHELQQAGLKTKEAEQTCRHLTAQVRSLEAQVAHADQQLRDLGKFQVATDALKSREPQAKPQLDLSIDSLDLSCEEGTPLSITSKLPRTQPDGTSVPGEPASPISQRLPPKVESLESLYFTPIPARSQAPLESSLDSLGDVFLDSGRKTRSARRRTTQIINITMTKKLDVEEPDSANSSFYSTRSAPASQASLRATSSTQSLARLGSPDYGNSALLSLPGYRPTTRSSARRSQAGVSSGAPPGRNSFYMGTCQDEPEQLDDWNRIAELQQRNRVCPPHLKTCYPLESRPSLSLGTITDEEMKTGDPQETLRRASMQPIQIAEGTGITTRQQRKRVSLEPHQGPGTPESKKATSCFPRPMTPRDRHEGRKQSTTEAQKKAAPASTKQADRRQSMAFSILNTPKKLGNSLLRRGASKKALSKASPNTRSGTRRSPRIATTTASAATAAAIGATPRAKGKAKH
# UniProt P17568, sequence (P17568 whole entry, looked up): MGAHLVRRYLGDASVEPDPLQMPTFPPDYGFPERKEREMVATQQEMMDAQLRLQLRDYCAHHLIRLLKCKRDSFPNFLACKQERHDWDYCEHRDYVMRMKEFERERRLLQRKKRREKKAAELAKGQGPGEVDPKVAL
# UniProt Q8NBF2, sequence (Q8NBF2 whole entry, looked up): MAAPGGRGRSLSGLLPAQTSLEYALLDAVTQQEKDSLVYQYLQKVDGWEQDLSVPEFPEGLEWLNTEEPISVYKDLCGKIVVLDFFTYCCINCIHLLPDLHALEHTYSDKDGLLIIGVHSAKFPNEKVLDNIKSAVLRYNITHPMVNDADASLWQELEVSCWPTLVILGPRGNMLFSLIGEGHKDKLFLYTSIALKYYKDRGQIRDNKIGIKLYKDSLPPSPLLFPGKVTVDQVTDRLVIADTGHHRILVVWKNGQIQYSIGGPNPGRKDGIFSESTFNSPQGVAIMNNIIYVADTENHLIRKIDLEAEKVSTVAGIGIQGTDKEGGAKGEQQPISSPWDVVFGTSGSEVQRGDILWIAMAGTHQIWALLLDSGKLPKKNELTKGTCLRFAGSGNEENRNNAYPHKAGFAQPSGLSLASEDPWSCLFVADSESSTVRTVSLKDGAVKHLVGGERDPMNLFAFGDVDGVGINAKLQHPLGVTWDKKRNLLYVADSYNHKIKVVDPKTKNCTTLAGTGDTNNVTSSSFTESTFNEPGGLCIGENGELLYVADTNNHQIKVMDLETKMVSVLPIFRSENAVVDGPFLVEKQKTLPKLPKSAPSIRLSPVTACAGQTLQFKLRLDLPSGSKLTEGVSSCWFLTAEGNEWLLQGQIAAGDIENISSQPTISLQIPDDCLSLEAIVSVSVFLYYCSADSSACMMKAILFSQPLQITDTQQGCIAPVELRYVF
# UniProt O00567, sequence (O00567 whole entry, looked up): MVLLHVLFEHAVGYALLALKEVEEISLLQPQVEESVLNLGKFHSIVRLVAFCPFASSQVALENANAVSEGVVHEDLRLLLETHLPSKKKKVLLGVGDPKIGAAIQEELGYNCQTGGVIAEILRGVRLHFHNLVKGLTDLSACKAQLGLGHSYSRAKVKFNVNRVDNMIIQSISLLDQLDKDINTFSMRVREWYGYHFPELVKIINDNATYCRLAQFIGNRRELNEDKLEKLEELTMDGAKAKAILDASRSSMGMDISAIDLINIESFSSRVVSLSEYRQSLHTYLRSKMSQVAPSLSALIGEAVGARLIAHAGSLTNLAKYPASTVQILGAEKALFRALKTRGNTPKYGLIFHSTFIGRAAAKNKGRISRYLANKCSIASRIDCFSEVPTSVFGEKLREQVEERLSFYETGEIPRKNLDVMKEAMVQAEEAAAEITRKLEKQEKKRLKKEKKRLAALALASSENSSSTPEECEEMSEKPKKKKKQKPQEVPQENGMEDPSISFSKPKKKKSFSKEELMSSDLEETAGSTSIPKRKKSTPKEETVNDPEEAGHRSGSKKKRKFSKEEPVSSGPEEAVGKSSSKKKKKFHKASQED
# UniProt O95747, sequence (O95747 whole entry, looked up): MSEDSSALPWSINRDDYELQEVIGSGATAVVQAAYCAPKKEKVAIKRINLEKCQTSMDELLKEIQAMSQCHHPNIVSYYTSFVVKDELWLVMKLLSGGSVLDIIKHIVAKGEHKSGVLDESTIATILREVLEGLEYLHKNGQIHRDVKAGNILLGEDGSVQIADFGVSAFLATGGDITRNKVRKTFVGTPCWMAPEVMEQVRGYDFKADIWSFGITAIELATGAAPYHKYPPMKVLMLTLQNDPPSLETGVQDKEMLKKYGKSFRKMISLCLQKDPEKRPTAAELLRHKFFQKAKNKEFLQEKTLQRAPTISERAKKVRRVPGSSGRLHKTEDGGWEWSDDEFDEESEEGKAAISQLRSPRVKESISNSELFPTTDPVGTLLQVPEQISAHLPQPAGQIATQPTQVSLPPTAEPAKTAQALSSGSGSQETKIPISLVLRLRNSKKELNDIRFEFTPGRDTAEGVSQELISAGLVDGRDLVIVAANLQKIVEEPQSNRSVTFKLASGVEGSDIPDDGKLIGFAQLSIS
# UniProt O00217, sequence (O00217 whole entry, looked up): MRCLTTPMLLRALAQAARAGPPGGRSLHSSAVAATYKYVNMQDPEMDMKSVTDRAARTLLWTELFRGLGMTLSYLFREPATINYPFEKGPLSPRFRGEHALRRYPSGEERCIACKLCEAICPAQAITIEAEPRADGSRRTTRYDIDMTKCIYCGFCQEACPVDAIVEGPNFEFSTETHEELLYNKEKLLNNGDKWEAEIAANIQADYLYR
# UniProt P55209, sequence (P55209 whole entry, looked up): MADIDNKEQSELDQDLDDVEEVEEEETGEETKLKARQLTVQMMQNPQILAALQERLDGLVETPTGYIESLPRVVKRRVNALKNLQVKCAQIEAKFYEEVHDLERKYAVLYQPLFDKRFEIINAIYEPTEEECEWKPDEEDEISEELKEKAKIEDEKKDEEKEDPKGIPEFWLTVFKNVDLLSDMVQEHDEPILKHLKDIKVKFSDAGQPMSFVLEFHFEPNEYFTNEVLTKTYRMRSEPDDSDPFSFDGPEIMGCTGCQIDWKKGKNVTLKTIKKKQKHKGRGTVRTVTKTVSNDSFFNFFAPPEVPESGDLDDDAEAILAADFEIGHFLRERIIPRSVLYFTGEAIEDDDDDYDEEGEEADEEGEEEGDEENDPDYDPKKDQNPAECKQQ
# UniProt O00483, sequence (O00483 whole entry, looked up): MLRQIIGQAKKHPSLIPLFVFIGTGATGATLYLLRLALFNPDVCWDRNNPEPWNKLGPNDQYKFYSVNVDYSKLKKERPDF
Target,log2 fold change (bafetinib),log2 fold change [1],log2 fold change (nilotinib),log2 fold change [2],log2 fold change (dasatinib),log2 fold change [3],log2 fold change [4],log2 fold change [5],log2 fold change (tipifarnib),log2 fold change (mubritinib),log2 fold change [6],log2 fold change [7],log2 fold change [8],log2 fold change [9],log2 fold change (entinostat),log2 fold change (vorinostat),log2 fold change (citarinostat),log2 fold change (silmitasertib),log2 fold change [10],log2 fold change [11]
NUMA1 (UniProt Q14980),0.121,0.005,0.031,-0.22,0.019,-0.013,-0.194,-0.031,0.086,-0.043,-0.117,-0.091,-0.139,0.101,0.072,0.002,0.01,0.005,0.007,-0.12
MRPL34 (UniProt Q9BQ48),0.176,0.035,-0.083,0.248,0.065,-0.064,-0.142,-0.048,0.058,0.032,0.02,0.018,0.045,0.095,-0.041,0.035,0.004,0.053,0.09,-0.175
NDUFA4 (UniProt O00483),-0.043,0.014,0.024,0.02,0.032,-0.074,0.039,0.239,0.054,0.018,0.026,0.009,-0.075,-0.013,0.061,-0.11,0.037,-0.005,-0.056,-0.098
NOP56 (UniProt O00567),0.225,-0.099,0.098,-0.018,0.204,-0.026,-0.371,-0.18,0.201,-0.164,0.162,0.14,0.197,0.103,-0.084,0.014,-0.058,0.096,0.09,-0.156
NFE2 (UniProt Q16621),-0.048,-0.13,-0.063,-0.068,-0.016,-0.071,-0.051,-0.08,-0.066,0.026,0.035,-0.049,-0.091,-0.062,-0.024,0.055,0.04,0.145,-0.037,0.006
NMNAT1 (UniProt Q9HAN9),0.052,-0.034,-0.073,0.023,0.159,-0.047,-0.143,-0.21,0.118,-0.047,0.171,0.145,0.197,0.081,0.002,-0.077,-0.033,0.201,0.259,-0.174
OXSR1 (UniProt O95747),-0.014,-0.012,-0.083,-0.029,-0.179,0.031,0.038,0.005,-0.117,-0.05,-0.014,-0.048,-0.151,-0.064,0.031,0.042,0.045,-0.071,-0.007,0.018
NIBAN1 (UniProt Q9BZQ8),-0.013,0.121,-0.041,-0.383 (active),-0.14,-0.057,0.001,-0.035,-0.04,0.013,-0.118,-0.036,-0.169,-0.036,0.073,0.106,0.123,0.029,-0.069,-0.106
NHLRC2 (UniProt Q8NBF2),-0.141,0.002,-0.05,-0.004,-0.052,-0.001,0.042,0.006,-0.024,0.058,-0.077,-0.02,-0.171,-0.065,0.009,0.02,-0.007,0.009,-0.063,-0.015
NAP1L1 (UniProt P55209),-0.018,-0.094,0.009,-0.044,0.05,0.022,-0.004,-0.039,0.001,-0.014,-0.084,0.049,-0.01,-0.016,0.02,0.008,-0.01,0.069,-0.038,0.069
NUMB (UniProt P49757),-0.013,0.022,-0.05,-0.078,0.017,-0.12,0.063,-0.008,0.059,-0.053,-0.088,-0.022,-0.002,-0.003,-0.041,0.037,0.009,0.007,-0.097,-0.032
NDUFS8 (UniProt O00217),-0.055,0.047,-0.036,-0.002,-0.1,-0.047,0.1,0.055,-0.053,0.111,-0.049,-0.042,-0.163,-0.018,0.065,0.019,0.024,-0.019,-0.052,-0.041
MRPS18B (UniProt Q9Y676),0.125,0.055,-0.154,0.098,-0.024,-0.342,0.005,0.081,-0.059,0.172,0.133,0,0.021,0.105,-0.047,0.08,-0.03,-0.061,-0.03,-0.026
NDUFB7 (UniProt P17568),0,0.164,-0.029,0.057,0.022,-0.053,0.043,0.01,-0.029,-0.007,0.039,-0.015,-0.02,0.055,-0.013,-0.037,0.029,0,-0.094,0.009
NUDCD2 (UniProt Q8WVJ2),0.017,0.033,-0.119,-0.216,-0.171,-0.026,0.02,0.066,-0.1,0.077,-0.108,-0.099,-0.056,-0.172,0.028,0.147,0.007,0.063,-0.183,-0.044
MIS12 (UniProt Q9H081),-0.05,0.017,-0.062,-0.048,-0.114,0.037,-0.028,0.005,0.016,0.071,0.016,-0.084,-0.079,-0.101,0.027,0.123,0.014,0.016,0.02,-0.081

# Source: the supplement of paper PMC10849652
